# Compounds with a hit are over-represented: about 6.5% of the library has one in this group of screens.
# TGFb inhibitor: blocks TGF-b signaling. HepG2 CAGA-GFP TGF-b/SMAD3 reporter, GFP fluorescence, 18 h; TGF-beta stimulated, 500 pg/mL final. AID 588855. Potency, µM (series often up to 46.1 µM), actives largely listed as inhibitors. actives 1.2% (n = 410,000); note: nearly all actives have a fitted effect of over 65% in size
#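 HEPG2 CAGA-GFP cells (1000/well, DMEM with 1% FBS) were pre-incubated 2 h at 37 degrees C, given compound by pin tool, then stimulated with TGF-beta at 500 pg/mL final for 18 h before per-cell GFP fluorescence imaging.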
# HT1080 IDH1KD tx: HT-1080 IDH1 knockdown cell toxicity (counter line); HT-1080 IDH1 knockdown viability, ATP luminescence, 48 h; Potency, µM (doses to about 46.1 µM), actives largely listed as cytotoxic; actives 2% (n = 360,000); AID 686971
#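 % activity derives from luminescence (CellTiter-Glo), normalised to DMSO and no-cell wells. HT-1080-IDH1KD cells, 750/well, had 48 h compound exposure at 37 °C.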
# HepG2 tox-1: counter-screen for TGF-b inhibitors: cytotoxicity in HepG2 cells; HepG2 CAGA-GFP viability, ATP luminescence, 18 h; Potency, µM (top dose mostly 46.1 µM), hits mostly cytotoxic; actives 0.76% (n = 410,000); AID 588856
#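 HepG2 CAGA-GFP cells (1000/well, DMEM with 1% FBS) received compound, then TGF-beta at 500 pg/mL final, and were incubated 18 hours at 37 degrees C. Viability was read by CellTiter-Glo luminescence. Media-only wells were set as complete cell-killing and DMSO as no toxicity.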
# Giardia kill: kills Giardia lamblia. actives 0.15% (n = 340,000). Giardia lamblia trophozoite viability. activity change, % at 7.66 µM, hits read low; in the data active = activity change below about -80%; inconclusive = between about -30% and that limit;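 note: parasites exposed to compound for two days anaerobically before the ATP read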
#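 Trophozoite viability was measured as ATP-dependent luminescence, read 15-30 min after reagent addition. Before that, parasites at 100 cells/well were exposed to compounds for 48 h, anaerobically, at 37 deg C.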
# HT1080NT lethal: kills 2HG-producing HT-1080-NT fibrosarcoma cells; HT-1080-NT fibrosarcoma viability, CellTiter-Glo ATP luminescence, 48 h; actives 1.6% (n = 360,000); AID 686970; Potency, µM (titrated, usually from 46.1 µM), usual class: cytotoxic;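 note: NT is the 2HG producing partner of a matched IDH1 knockdown line; nearly all actives have a fitted effect of over 55% in size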
#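 Fibrosarcoma NT cells, 750 per well in 5% FBS RPMI, were exposed to compound for 48 hours. Viability: CellTiter-Glo luminescence.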
# IL1B secr inh: inflammasome signaling inhibition, IL-1 beta readout; THP-1 LPS/ATP IL-1B secretion, AlphaLISA, 16 h; active compounds read low; activity change, % at 57.5 µM; actives 4.7% (n = 360,000); in the data active = activity change below about -50%; inconclusive = mostly about -30% to -49%
#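 THP-1 cells pretreated 1 hr with compounds (up to 57.5 uM final), then stimulated with LPS (250 ng/mL final) plus ATP (1.25 mM final); secreted IL-1B measured by AlphaLISA after 16 hr, decreased signal indicating inhibition.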
# TGFb confirm: confirmation of TGF-b signaling inhibitors in HepG2 reporter cells; shares compounds with TGFb inhibitor; HepG2 CAGA-GFP TGF-b reporter, GFP fluorescence, 18 h; cells stimulated with TGF-beta, 500 pg/mL; Potency, µM (highest dose often 46.1 µM), usual class: inhibitors; actives 63% (n = 1,600); note: nearly all actives have a fitted effect of over 65% in size
# HepG2 tox-2: counter-screen for TGF-b inhibitors: cytotoxicity in HepG2 cells | shares compounds with TGFb inhibitor | HepG2 CAGA-GFP viability, ATP luminescence, 18 h; cells stimulated with TGF-beta, 500 pg/mL | Potency, µM (series often up to 46.1 µM), hits mostly inhibitors | actives 27% (n = 1,600); note: nearly all actives have a fitted effect of over 70% in size
# TGFb CCL64 inh: orthogonal confirmation of TGF-b inhibitors in CCL64 cells; Potency, µM (series often up to 46.1 µM), usual class: inhibitors; actives 41% (n = 1,600); shares compounds with TGFb inhibitor; CCL64 CAGA-GFP reporter, TGF-b stimulated, GFP fluorescence, 18 h; note: nearly all actives have a fitted effect of over 65% in size
# TGFb COP inh: TGF-b inhibition validated with COP promoter; shares compounds with TGFb inhibitor; HepG2 COP-GFP TGF-b reporter, GFP fluorescence, 18 h; cells stimulated by added recombinant TGF-beta; Potency, µM (highest dose often 46.1 µM), hits mostly inhibitors; actives 3% (n = 1,600); AID 720537; note: nearly all actives have a fitted effect of over 70% in size
# A number is an active result; . = inactive; ? = inconclusive; / = not tested or not shown. Unless noted, calls come from the whole dose curve; as a rule, active = well fitted curve in the direction sought with a large enough effect; inconclusive = small, poorly fitted or top-dose-only effect, or another doubt; inactive = no such curve, though single readings can be large; an effect the other way counts as inactive or inconclusive.
SMILES,TGFb inhibitor,HT1080 IDH1KD tx,HepG2 tox-1,Giardia kill,HT1080NT lethal,IL1B secr inh,TGFb confirm,HepG2 tox-2,TGFb CCL64 inh,TGFb COP inh
O=C1OCC/C1=C\c1ccccc1,.,.,.,.,.,.,/,/,/,/
CC(C)(C)C(=O)N1CCN(c2ccc(NC(=O)c3ccc([N+](=O)[O-])o3)cc2)CC1,7.1µM,5.2µM,.,-81,4.1µM,-96,7.3µM,10µM,?,.
Cc1c(C)c2ccc(OCC(=O)NCCCn3ccnc3)c(C)c2oc1=O,.,.,.,.,.,?,/,/,/,/
O=C(OCC(=O)c1ccc[nH]1)c1ccc(C(F)(F)F)cc1,.,.,.,.,.,.,/,/,/,/
O=C1c2cccc3c([N+](=O)[O-])ccc(c23)C(=O)N1CCc1ccccn1,.,.,.,.,.,.,/,/,/,/
C/C(=C\C(=O)c1ccc(Cl)cc1Cl)N(C)C,.,.,.,.,.,.,/,/,/,/
c1ccc2[nH]c(SCc3cn4ccccc4n3)nc2c1,.,.,.,.,.,.,/,/,/,/
CCOc1ccc(C(=O)N2CCc3ccccc32)cc1OCC,.,.,.,.,.,.,/,/,/,/
O=S(=O)(c1cc(F)ccc1F)N1CCN(c2ncnc3ccccc23)CC1,13µM,?,.,.,?,.,8.2µM,.,.,.
CCOC(=O)/C(=C/c1c(C)n(C)c2ccc([N+](=O)[O-])cc12)C(C)=O,16µM,?,.,.,16µM,-104,/,/,/,/
O=C(c1[nH]c(C(F)(F)F)nc1-c1ccccc1)N1CCN(c2cccc(C(F)(F)F)n2)CC1,11µM,1.8µM,.,/,1.3µM,.,16µM,.,13µM,.
CCC(=O)N1CCN(c2ccc(NC(=O)COc3ccccc3Cl)cc2)CC1,?,.,.,.,?,-55,/,/,/,/
OC(CNCc1ccccc1)(c1ccccc1)c1ccccc1,.,.,.,.,.,.,/,/,/,/
CN(c1ccc(C(=O)Nc2ccccc2C(=O)N2CCOCC2)cc1)S(C)(=O)=O,.,.,.,.,.,.,/,/,/,/
COc1ccc(-n2c(SCC(=O)N3CCCCC3)nc3ccccc3c2=O)cc1,.,.,.,.,.,.,/,/,/,/
CC(=O)Nc1ccc2c(c1)-c1ccc(F)cc1C2,10µM,.,.,.,.,.,?,?,.,.
CC(=O)Oc1ccc(N(C(C)=O)S(=O)(=O)c2cccs2)c2ccccc12,10µM,18µM,.,.,?,.,?,.,?,.
CCc1cc(=O)[nH]c(SCC(=O)Nc2ccc3c(c2)OCCO3)n1,.,.,.,.,.,.,/,/,/,/
NC(=O)c1cc([N+](=O)[O-])c(Cl)cc1NCc1ccncc1,?,.,.,.,.,.,18µM,.,.,.
COCc1cc(S(=O)c2ccc(Cl)cc2)nc(C)n1 (stereo unspecified),?,?,.,.,?,.,?,?,7.3µM,.
CCN(C(=O)CSc1n[nH]c(-c2cccs2)n1)C1CCS(=O)(=O)C1 (stereo unspecified),?,.,.,.,.,.,/,/,/,/
COc1ccc(N2CC(C(=O)Nc3ccc4c(c3)OCCO4)CC2=O)cc1 (stereo unspecified),.,.,.,.,.,.,/,/,/,/
Cc1ccc(NC(=O)c2cc(-c3ccccc3)nn2-c2ccccc2)cc1,.,.,.,.,.,?,/,/,/,/
COc1ccc(SC2=C[C@@]3(O)CC[C@@H](O)[C@@](Sc4ccc(OC)cc4)(C2=O)[C@H]3O)cc1,/,.,/,/,.,.,/,/,/,/
Cc1ccc(S(=O)(=O)N2CCCCC2)cc1NC(=O)CSCC(=O)O,.,.,.,.,.,.,/,/,/,/
SMILES,TGFb inhibitor,HT1080 IDH1KD tx,HepG2 tox-1,Giardia kill,HT1080NT lethal,IL1B secr inh,TGFb confirm,HepG2 tox-2,TGFb CCL64 inh,TGFb COP inh
O=C1N[C@@H](c2ccccc2)COC(=O)[C@@H](Cc2ccc(F)cc2)CC/C=C/C[C@@H]1CC(=O)N(CCO)Cc1ccccc1,?,?,.,.,?,?,15µM,.,?,.
Cc1c(C(=O)N/N=C/c2ccc(N(C)C)cc2)[nH]c2ccc(Cl)cc12,4.5µM,?,.,.,5.8µM,.,2.3µM,.,?,.
O=S(=O)(Nc1cc(Sc2ncn[nH]2)c(O)c2ccccc12)c1ccccc1,2.5µM,4.6µM,3.5µM,.,2.3µM,-95,7.3µM,?,5.8µM,?
COc1ccccc1CNC(=O)C(Cc1c[nH]c2ccccc12)NC(=O)OCc1ccccc1 (stereo unspecified),11µM,.,.,.,.,.,?,?,?,.
COCCNc1nc(NCc2cccs2)nc2ccsc12,12.6µM,.,.,/,.,-90.0,6.51µM,?,?,.
CCOc1ccc(/C=C2/Sc3ccc(C(=O)N4CCOCC4)cc3N(C)C2=O)cc1OC,.,?,.,.,.,-62,/,/,/,/
COc1ccccc1OCc1nc(C#N)c(N2CCCC2)o1,.,.,.,.,.,.,/,/,/,/
S=C(NCc1ccco1)Nc1ccc(Oc2ccc(Cl)cc2)cc1,16µM,?,.,.,?,-91,?,?,?,.

# Screening data (PubChem BioAssay)
